Rows were chosen to be rich in hits. Some 10% of all compounds tested hit in one or more screens of this group.
BAZ2B inh: blocks human BAZ2B | AlphaScreen BAZ2B-H3K14Ac peptide displacement | Q9UIF8 | Potency, µM (series often up to 114 µM), for the others: at the highest dose activity change, negative = inhibition, usual class: inhibitors | 4.4% of 360,000 active; also: % is scaled to controls: 0 for no effect and ±100 for the full control effect; nearly all actives have a fitted effect of over 60% in size
Target sequence (Q9UIF8 whole entry, looked up): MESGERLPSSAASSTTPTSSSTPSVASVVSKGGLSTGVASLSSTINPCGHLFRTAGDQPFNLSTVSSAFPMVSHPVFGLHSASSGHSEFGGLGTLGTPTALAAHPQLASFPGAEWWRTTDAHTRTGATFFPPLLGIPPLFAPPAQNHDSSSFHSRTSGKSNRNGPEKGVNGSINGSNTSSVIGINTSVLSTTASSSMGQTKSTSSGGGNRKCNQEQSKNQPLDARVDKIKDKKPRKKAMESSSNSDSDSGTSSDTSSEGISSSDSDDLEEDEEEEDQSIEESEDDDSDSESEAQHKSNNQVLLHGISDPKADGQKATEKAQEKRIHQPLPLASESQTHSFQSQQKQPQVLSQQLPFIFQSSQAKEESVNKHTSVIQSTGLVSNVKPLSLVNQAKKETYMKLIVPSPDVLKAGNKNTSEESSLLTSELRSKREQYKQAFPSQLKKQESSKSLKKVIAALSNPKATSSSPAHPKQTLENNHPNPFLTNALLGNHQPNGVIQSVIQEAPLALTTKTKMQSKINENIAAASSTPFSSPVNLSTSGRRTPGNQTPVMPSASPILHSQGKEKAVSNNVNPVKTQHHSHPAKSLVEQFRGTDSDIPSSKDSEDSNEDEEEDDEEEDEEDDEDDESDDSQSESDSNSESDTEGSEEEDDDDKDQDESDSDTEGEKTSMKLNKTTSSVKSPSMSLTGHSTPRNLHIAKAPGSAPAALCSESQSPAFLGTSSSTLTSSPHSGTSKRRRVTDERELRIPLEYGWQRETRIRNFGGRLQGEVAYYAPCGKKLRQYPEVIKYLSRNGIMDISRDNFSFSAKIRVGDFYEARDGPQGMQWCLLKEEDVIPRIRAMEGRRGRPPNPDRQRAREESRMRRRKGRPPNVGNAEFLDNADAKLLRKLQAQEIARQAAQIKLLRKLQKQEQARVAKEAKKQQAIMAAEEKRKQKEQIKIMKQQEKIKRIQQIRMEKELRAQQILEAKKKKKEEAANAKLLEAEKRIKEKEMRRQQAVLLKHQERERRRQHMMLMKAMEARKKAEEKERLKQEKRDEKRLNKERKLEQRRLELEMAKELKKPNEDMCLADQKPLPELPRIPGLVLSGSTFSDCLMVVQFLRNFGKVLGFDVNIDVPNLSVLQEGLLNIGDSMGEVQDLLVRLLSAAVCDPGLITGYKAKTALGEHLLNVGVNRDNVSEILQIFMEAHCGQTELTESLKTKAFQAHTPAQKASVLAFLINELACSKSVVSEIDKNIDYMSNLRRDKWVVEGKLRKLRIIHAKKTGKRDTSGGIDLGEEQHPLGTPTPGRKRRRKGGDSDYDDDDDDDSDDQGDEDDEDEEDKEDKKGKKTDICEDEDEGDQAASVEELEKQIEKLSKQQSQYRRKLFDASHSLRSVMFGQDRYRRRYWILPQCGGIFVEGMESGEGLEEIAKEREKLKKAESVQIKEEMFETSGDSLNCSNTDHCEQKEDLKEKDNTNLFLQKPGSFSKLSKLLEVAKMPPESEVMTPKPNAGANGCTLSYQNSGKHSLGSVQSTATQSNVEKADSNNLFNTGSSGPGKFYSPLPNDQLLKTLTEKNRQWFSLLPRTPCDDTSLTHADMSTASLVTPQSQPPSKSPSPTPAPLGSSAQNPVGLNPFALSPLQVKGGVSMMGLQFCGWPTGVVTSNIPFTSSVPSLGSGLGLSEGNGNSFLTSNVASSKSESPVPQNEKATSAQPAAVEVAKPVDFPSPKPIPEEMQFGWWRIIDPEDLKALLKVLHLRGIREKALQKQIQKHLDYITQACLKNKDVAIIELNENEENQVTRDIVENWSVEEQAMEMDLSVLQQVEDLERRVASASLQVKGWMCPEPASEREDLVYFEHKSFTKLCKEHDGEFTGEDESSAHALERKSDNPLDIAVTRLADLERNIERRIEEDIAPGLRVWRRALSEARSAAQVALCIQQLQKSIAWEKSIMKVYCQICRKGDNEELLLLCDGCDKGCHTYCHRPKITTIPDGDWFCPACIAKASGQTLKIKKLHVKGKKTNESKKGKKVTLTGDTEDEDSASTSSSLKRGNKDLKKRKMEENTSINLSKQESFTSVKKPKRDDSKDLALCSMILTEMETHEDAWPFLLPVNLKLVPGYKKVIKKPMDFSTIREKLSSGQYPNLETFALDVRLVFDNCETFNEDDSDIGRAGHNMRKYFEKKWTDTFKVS
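Protein-peptide AlphaScreen: BAZ2B 50 nM, b-H3K14Ac 50 nM, 1x PBS pH 7.4 + 0.01% Tween-20. Preincubation 30 min RT; cpd 30 min RT (top 110 uM); beads 20 min RT, light-protected.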
HP1b binding inh: HP1-beta chromodomain-methylated histone interaction inhibition; Potency, µM (top dose mostly 114 µM), inactives show top-dose activity change, negative = inhibition, usual class: inhibitors; 0.56% of 390,000 active; AlphaScreen HP1-beta / biotin-H3K9me3 peptide binding; also: nearly all actives have a fitted effect of over 70% in size
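Compound inhibition of the preformed complex between 50 nM HP1-beta and 50 nM biotinylated H3K9me3 peptide was read by AlphaScreen. Buffer was PBS pH 7.4 with 0.01% Tween-20. Incubations ran 30 min at room temperature, with 10 ug/mL donor/acceptor beads.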
G9a block: G9a (human) methyltransferase inhibition | Q96KQ7 | G9a H3K9 monomethylation, AlphaScreen, 2 h | Potency, µM (top dose mostly 102 µM), for the others: top-dose activity, negative = inhibition, hits mostly inhibitors | 8.8% of 350,000 active; also: % is scaled to controls: 0 for no effect and ±100 for the full control effect; nearly all actives have a fitted effect of over 75% in size
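AlphaScreen detection with an anti-monomethyl H3K9 antibody quantified product after a 2 h room-temperature reaction containing 500 nM biotinylated H3K9 peptide, 20 µM SAM and 20 nM enzyme, which had been preincubated 15 min with compound.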
GLS inhibitor: inhibitors of human glutaminase (GLS) | 0.21% of 410,000 active | Potency, µM (titrated, usually from 45.5 µM), for the others: at the top dose activity change, negative = inhibition, actives largely listed as inhibitors | GLS enzymatic activity, qHTS titration | O94925; also: % is scaled to controls: 0 for no effect and ±100 for the full control effect
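Enzyme dispensed in phosphate buffer (45 mM, pH 8.2, 0.02% Tween-20), compounds pinned in, then 1 mM L-glutamine solution and the glutamate oxidase–HRP–Amplex Red mix added; fluorescence read immediately and again after 30 min at room temperature.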
JMJD2A Tudor: inhibitors of human JMJD2A Tudor domain; AlphaScreen JMJD2A-Tudor / H3K4me3 peptide binding; AID 504339; Potency, µM (top dose mostly 114 µM), without a hit: at the highest dose activity change, negative = inhibition, hits mostly inhibitors; 4.4% of 390,000 active; also: % is scaled to controls: 0 for no effect and ±100 for the full control effect; nearly all actives have a fitted effect of over 50% in size
An asterisk follows results filed as active; ? = inconclusive; · = not tested or not shown; ! = a repeat was not active; [ ] = remark or other dose. Calls follow the shape of the dose curve; as a rule, active = well fitted curve in the direction sought with a large enough effect; inconclusive = small, poorly fitted or top-dose-only effect, or another doubt; inactive = no such curve, though single readings can be large; an effect the other way counts as inactive or inconclusive. Potency is read from the fitted curve at half-maximal effect.

SMILES	BAZ2B inh	HP1b binding inh	G9a block	GLS inhibitor	JMJD2A Tudor
COC(=O)c1c(N)n(-c2ccc(N3CCOCC3)cc2)c2nc3ccccc3nc12	?	·	10µM*	·	·
CCOC(=O)c1[nH]c2ccccc2c1NC(=O)c1ccc(OC(C)C)cc1	2%	40%	?	3%	-12%
CCOC(=O)c1c(/N=C/N(C)C)sc(/C=N/Nc2ccccc2)c1-c1ccccc1Cl	-7%	11%	40µM*	-5%	?
COc1ccc(Nc2cccc3ccccc23)cc1	?	?	23%[2.33 µM]	31%	56µM*
CCN1C(=O)[C@H]2[C@@H](c3ccc(Cl)cc3)N3C(=O)CN(CC4CC4)C(=O)[C@@]3(Cc3ccccc3)[C@H]2C1=O	-25%	37%	71µM*	-2%	1%
CN(C)C(=O)/N=N/C(=O)N(C)C	·	·	2.7µM*	·	·
COc1cccc2cc(C(=O)Nc3ccc(F)cc3)c(=Nc3ccc(C(=O)O)cc3)oc12	-2%	18%	35µM*	?	-31%
COc1ccc(NC(=S)NCCc2c[nH]c3ccccc23)cc1	45µM*	-25%	32%[59 µM]	5%	-33%
COC(=O)CN1C(=S)N(c2ccc(OC)cc2)C(=O)/C1=C/c1ccc(OC)cc1	-35%	7%	-11%[12.7 µM]	-13%	-33%
Clc1ccc(CN2CCN(c3ncccn3)CC2)c(Cl)c1	?	?	·	-1%	18µM*
Cc1ccc(OCC(=O)N/N=C\c2c(C)[nH]n(-c3ccccc3)c2=O)c([N+](=O)[O-])c1	?	9%	?	-1%	?
CCOC(=O)c1sc(NCc2ccco2)c(-c2nc3ccccc3s2)c1N	-33%	12%	-14%[59 µM]	-15%	?
CC1(C)CC(=O)C(C(c2ccccc2F)C2C(=O)CC(C)(C)CC2=O)C(=O)C1	-1%	60%	·	16%	-11%
Cc1cccc(C2N(c3ccc(F)cc3)C(=O)C3CCCN32)c1 (stereo not given)	·	50%	·	-5%	-8%
O=C(CSc1nnc(-c2ccc(O)cc2)o1)N1CCOCC1	16%	52%	-5%[59 µM]	8.9µM*	2%
COCCNC(=S)N1CCC2CC1c1c(Cl)cccc12 (stereo not given)	·	·	·	-8%	·
N/C(=N\c1nc2ccccc2o1)NC(=O)c1ccccc1Br	-2%	47%	9%	-13%	-1%
CC(=O)Nc1ccc(C(=O)NC2CCSc3ccccc32)cc1 (stereo not given)	-10%	26%	14µM*	0%	-22%
COc1cccc(CNc2ccccc2O)c1OCc1ccccc1F	32µM*	45µM*	35µM*	0%	45µM*
O=c1c2ccccc2n(CC(O)CN2CCOCC2)c2ccccc12 (stereo not given)	1%	18%	-10%[2.33 µM]	-3%	8%
O=C(c1ccc(-c2ccccc2)cc1)c1ccccc1C(=O)N1CCOCC1	-31%	25%	-30%[2.33 µM]	2%	-10%
CC(C)OC(=O)c1cccc(C(=O)Oc2ccc(Br)cc2)n1	9%	41%	20%	18%	1%
COc1cccc(NC(=S)Nc2cc(C(=O)O)ccc2N2CC3CC(C2)c2cccc(=O)n2C3)c1 (stereo not given)	-22%	-12%	40µM*	24%	-26%
Cn1cc(P(=S)(N2CCOCC2)N2CCOCC2)cc1P(=O)(N1CCOCC1)N1CCOCC1	-3%	?	10µM*	13%	?
CCOC(=O)c1ccc(N2CCN(c3cc(C)ccc3C)CC2)c(NC(=O)Nc2ccc(CC)cc2)c1	2%	44%	5%[59 µM]	8%	-9%
SMILES	BAZ2B inh	HP1b binding inh	G9a block	GLS inhibitor	JMJD2A Tudor
COc1cccc(NC(=O)COC(=O)C2CC3CCCC(C2)C3=O)c1 (stereo not given)	-2%	15%	-21%[12.7 µM]	1%	-6%
C[C@@](Cc1ccc(O)c(O)c1)(NN)C(=O)O	5%	?	3.2µM*!	-17%	79µM*
O=[N+]([O-])c1ccc(Oc2cc(NC3CCCCCCC3)c([N+](=O)[O-])cc2[N+](=O)[O-])cc1	?	-3%	40µM*	-14%	?
O=C(COC(=O)c1ccc2c(c1)OCO2)Nc1ccccc1OC(F)F	·	32%	·	-9%	2%
Cc1ccccc1CNCc1cccnc1	7%	-3%	0%[59 µM]	8%	-9%
CCCCCCSC1=C(C#N)C(c2ccccc2)CC(=O)N1 (stereo not given)	-29%	22%	-15%[12.7 µM]	-7%	-3%
Cc1cccc(C)c1NC(=O)c1cc(S(=O)(=O)N2CCc3ccccc3C2)ccc1F	-8%	34%	9%[59 µM]	0%	-22%

High-throughput results from PubChem.
